What all share (assay): universal protein binding microarray (PBM); transcription factors of Arabidopsis thaliana; high values mean tight binding
In assay [1] the target is T1, GST-ANAC092(1-176) (Arabidopsis thaliana, UniProt Q9FKA0 1-176).
T1 sequence: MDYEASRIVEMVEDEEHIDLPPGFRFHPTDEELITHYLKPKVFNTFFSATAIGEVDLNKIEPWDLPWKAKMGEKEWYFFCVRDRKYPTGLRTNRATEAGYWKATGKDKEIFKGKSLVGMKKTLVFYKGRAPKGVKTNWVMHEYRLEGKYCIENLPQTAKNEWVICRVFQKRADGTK
Particulars: protein: recombinant; tags: GST; chain copies: 2; dsDNA, one strand shown. A digest of the protocol: (§1)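 For zinc-finger proteins, zinc acetate was added while GST-tagged NAC-domain, full-length or DNA-binding-domain proteins were induced in cells. Purification used glutathione–Sepharose 4B, and quantification used A280 or anti-GST western blot. Custom all-10-mer Agilent 4 × 180K arrays, made double-stranded by primer extension, each received a protein at 200 to 500 nM final in duplicate. Scoring covered gapped and ungapped 8-mers, with binding given as the normalised enrichment score (E-score).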

For assay [2], the target named is T2, GST-ANAC092(1-285) full length (Arabidopsis thaliana, UniProt Q9FKA0 1-285).
T2 sequence: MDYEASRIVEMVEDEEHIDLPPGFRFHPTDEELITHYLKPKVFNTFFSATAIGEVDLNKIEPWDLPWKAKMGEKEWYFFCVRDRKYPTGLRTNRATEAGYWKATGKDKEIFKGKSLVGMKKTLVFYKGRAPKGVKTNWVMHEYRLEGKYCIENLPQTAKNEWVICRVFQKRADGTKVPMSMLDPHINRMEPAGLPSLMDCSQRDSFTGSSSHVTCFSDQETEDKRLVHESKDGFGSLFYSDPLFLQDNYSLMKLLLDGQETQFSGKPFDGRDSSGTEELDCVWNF
Particulars: protein: recombinant; tags: GST; chain copies: 2; dsDNA, one strand shown. Summed up: as §1

The target in assay [3] is T3, GST-NAP(1-166) (Arabidopsis thaliana, UniProt O49255 1-166).
T3 sequence: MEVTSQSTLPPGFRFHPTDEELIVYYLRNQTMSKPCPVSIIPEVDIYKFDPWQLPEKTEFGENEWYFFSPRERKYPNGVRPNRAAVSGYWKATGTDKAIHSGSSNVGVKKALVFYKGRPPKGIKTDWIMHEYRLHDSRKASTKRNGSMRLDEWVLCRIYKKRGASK
To be noted: protein: recombinant; tags: GST; chain copies: 2; dsDNA, one strand shown. A digest of the protocol: as §1

Assay [4] concerns the target T4, GST-SND1(1-203) (Arabidopsis thaliana, UniProt Q9LPI7 1-203).
T4 sequence: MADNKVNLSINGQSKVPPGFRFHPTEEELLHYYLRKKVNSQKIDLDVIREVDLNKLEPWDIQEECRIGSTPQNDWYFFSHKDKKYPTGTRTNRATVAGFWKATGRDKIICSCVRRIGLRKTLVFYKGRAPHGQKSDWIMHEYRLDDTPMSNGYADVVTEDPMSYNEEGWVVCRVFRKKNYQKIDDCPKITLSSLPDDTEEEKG
To be noted: protein: recombinant; tags: GST; chain copies: 2; dsDNA, one strand shown. Summed up: as §1

The target in assay [5] is GST-WRKY1(266-371) (Arabidopsis thaliana, UniProt Q9SI37 266-371). Particulars: protein: recombinant; tags: GST; dsDNA, one strand shown. Summed up: as §1
GST-WRKY1(266-371), sequence (Q9SI37 266-371): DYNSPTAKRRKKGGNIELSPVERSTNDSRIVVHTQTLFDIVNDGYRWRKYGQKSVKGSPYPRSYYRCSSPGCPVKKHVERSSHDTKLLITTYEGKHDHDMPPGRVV
Assay [6] deals with GST-NTL6(1-168) (Arabidopsis thaliana, UniProt Q9SCK6 1-168). Particulars: protein: recombinant; tags: GST; chain copies: 2; dsDNA, one strand shown. A digest of the protocol:
as §1

In assay [7] the target is T5, GST-ATAF1 NAC domain (Arabidopsis thaliana, UniProt Q39013 7-158).
T5 sequence: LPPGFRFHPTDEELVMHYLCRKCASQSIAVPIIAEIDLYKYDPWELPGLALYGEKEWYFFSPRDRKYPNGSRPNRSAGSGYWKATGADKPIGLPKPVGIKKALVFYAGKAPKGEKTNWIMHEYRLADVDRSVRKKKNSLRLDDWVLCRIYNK
To be noted: protein: recombinant; tags: GST; chain copies: 2; dsDNA, one strand shown. A digest of the protocol:
as §1

Assay [8] addresses T6, GST-NTL8 NAC domain (Arabidopsis thaliana, UniProt Q9XIN7 14-156).
T6 sequence: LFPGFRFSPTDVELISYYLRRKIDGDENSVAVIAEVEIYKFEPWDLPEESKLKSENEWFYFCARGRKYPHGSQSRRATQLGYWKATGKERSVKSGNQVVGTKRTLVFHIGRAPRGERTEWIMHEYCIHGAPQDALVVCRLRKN
Particulars: protein: recombinant; tags: GST; chain copies: 2; dsDNA, one strand shown. A digest of the protocol:
as §1

Assay [9] addresses T7, GST-ANAC019 NAC domain (Arabidopsis thaliana, UniProt Q9C932 14-162).
T7 sequence: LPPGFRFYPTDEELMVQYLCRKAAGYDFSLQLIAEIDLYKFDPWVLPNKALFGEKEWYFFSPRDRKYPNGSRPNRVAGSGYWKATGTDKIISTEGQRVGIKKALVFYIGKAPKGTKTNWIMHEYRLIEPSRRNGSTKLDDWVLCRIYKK
Particulars: protein: recombinant; tags: GST; chain copies: 2; dsDNA, one strand shown. A digest of the protocol:
as §1

The target in assay [10] is T8, GST-NST2(1-184) (Arabidopsis thaliana, UniProt Q9M274 1-184).
T8 sequence: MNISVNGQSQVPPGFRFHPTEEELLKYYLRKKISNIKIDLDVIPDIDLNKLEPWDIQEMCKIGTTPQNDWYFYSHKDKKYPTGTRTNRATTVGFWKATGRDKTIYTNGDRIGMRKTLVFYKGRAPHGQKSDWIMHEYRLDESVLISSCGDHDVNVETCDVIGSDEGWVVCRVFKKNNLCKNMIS
To be noted: protein: recombinant; tags: GST; chain copies: 2; dsDNA, one strand shown. A digest of the protocol:
as §1

The target of assay [11] is T9, GST-ANAC055(1-171) (Arabidopsis thaliana, UniProt Q9LDY8 1-171).
T9 sequence: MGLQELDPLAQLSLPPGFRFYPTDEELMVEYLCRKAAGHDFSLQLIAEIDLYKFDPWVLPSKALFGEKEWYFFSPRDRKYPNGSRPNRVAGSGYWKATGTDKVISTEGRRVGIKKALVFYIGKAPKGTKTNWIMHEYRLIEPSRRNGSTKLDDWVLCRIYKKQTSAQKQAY
Particulars: protein: recombinant; tags: GST; chain copies: 2; dsDNA, one strand shown. A digest of the protocol:
as §1

The target in assay [12] is T10, GST-VND3 NAC domain (Arabidopsis thaliana, UniProt Q9FH59 12-162).
T10 sequence: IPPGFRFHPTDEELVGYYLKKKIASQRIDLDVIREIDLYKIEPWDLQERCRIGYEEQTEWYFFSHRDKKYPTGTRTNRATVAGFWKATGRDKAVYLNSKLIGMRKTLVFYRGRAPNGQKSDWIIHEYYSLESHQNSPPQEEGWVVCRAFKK
Particulars: protein: recombinant; tags: GST; chain copies: 2; dsDNA, one strand shown. A digest of the protocol:
as §1

For assay [13], the target named is T11, GST-VND7 NAC domain (Arabidopsis thaliana, UniProt Q9C8W9 9-158).
T11 sequence: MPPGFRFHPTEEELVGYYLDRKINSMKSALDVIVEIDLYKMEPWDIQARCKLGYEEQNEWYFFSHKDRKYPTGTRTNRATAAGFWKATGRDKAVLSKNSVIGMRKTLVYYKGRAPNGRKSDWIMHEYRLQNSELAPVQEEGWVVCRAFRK
To be noted: protein: recombinant; tags: GST; chain copies: 2; dsDNA, one strand shown. A digest of the protocol:
as §1

GST-NTL6(1-168), sequence (Q9SCK6 1-168): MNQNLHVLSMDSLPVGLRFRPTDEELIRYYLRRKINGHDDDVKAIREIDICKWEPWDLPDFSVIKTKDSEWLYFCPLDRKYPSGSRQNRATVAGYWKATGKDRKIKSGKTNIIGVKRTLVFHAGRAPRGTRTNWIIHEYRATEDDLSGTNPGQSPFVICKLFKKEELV

Turning to ACCGTTGA, the binding signal amounted to 0.112 E-score in assay [1]; 0.205 E-score in assay [2]; 0.132 E-score in assay [3]; 0.123 E-score in assay [4]; 0.404 E-score in assay [5].

Consider CTTAGTCA, for which the binding signal was determined as 0.243 E-score in assay [6]; 0.101 E-score in assay [7]; 0.091 E-score in [8]; 0.118 E-score in assay [4]; 0.424 E-score in assay [5].

On to AGGAAAGG, for which the binding signal in [1] stood at 0.0968 E-score; in [6], 0.0725 E-score; in assay [9], 0.0699 E-score; in [10], 0.064 E-score; in assay [8] it was 0.44 E-score; in assay [4] it was 0.136 E-score.

Take GTCAAGCA: the binding signal came out at 0.106 E-score in [2], 0.0699 E-score in assay [4] and 0.44 E-score in assay [5].

With CACACGCC, the binding signal in assay [1] was 0.396 E-score; in assay [9], 0.207 E-score; in assay [11], 0.124 E-score; in assay [7], 0.145 E-score; in assay [2], 0.428 E-score; in assay [10] it was 0.134 E-score. In assay [4], the binding signal is 0.119 E-score.

Regarding CTAAGGAA, the binding signal in assay [1] was found to be 0.125 E-score; in assay [6], 0.47 E-score; in assay [2], 0.128 E-score; in assay [10] it was 0.144 E-score; in assay [8] it was 0.246 E-score; in [4] it was 0.306 E-score.

As for GCTAAGCA, the binding signal in assay [6] amounted to 0.411 E-score; in assay [10] it was 0.0614 E-score; in assay [4] it was 0.155 E-score.

For the sequence GGGGGTAA, the binding signal in [6] came to 0.147 E-score; in [2], 0.166 E-score; in [8], 0.403 E-score; in [4] it was 0.229 E-score.

Regarding ACTAGTCA, the binding signal worked out at 0.0862 E-score in assay [1]; 0.0985 E-score in [9]; 0.134 E-score in [11]; 0.0655 E-score in assay [7]; 0.0648 E-score in assay [2]; 0.0759 E-score in assay [3]. The binding signal was 0.128 E-score in assay [8], 0.108 E-score in assay [12], 0.0656 E-score in assay [13] and 0.435 E-score in assay [5].

In the case of TGAGGAAA, the binding signal stood at 0.0937 E-score in assay [1]; 0.106 E-score in [6]; 0.105 E-score in assay [10]; 0.429 E-score in assay [8]; 0.172 E-score in [4].

Regarding ACAGTCAA, the binding signal came to 0.141 E-score in [1]; 0.0601 E-score in assay [11]; 0.081 E-score in assay [7]; 0.0848 E-score in assay [2]; 0.0868 E-score in [3]; 0.164 E-score in assay [8]. Moreover, the results for the binding signal in [12], in [13] and in assay [5] were 0.0711 E-score, 0.0752 E-score and 0.477 E-score, respectively.

ATTTCCTC: the binding signal in assay [6] was found to be 0.148 E-score; in assay [10], 0.115 E-score; in assay [8] it was 0.437 E-score; in [4] it was 0.091 E-score.

For ACGCCACG, the binding signal was determined as 0.382 E-score in assay [1]; 0.147 E-score in assay [9]; 0.14 E-score in assay [11]; 0.0586 E-score in assay [7]; 0.409 E-score in assay [2]; 0.128 E-score in [10]. Moreover, in assay [4], the binding signal came to 0.249 E-score.

For the sequence GAGGAAAC, the binding signal in [1] was determined as 0.0974 E-score; in assay [7], 0.0627 E-score; in [2], 0.0772 E-score; in assay [3], 0.0571 E-score; in assay [8], 0.465 E-score; in assay [4] it was 0.099 E-score.

As to CTGGCGTA, the binding signal in [1] is 0.371 E-score; in assay [9], 0.106 E-score; in assay [11], 0.0635 E-score; in [2], 0.396 E-score; in [10] it was 0.203 E-score; in [4], 0.409 E-score.

Source of the values: PMC4081100, “A DNA-binding-site landscape and regulatory network analysis for NAC transcription factors in Arabidopsis thaliana”.
